# Assay outcomes deposited in PubChem by National Center for Advancing Translational Sciences (NCATS).
# In the library only some 12% were active in any assay of this set; here they are far more common.
# JMJD2A Tudor: qHTS Assay for Inhibitors of JMJD2A-Tudor Domain; Lysine-specific demethylase 4A (Homo sapiens), O75164; AlphaScreen JMJD2A-Tudor / H3K4me3 peptide binding; Potency, µM (titrated, usually from 114 µM), for inactives: top-dose activity change, negative = inhibition, most hits filed as inhibitors; hit rate 4.4% among 390,000; note: potency is the fitted concentration of half-maximal effect; % is set by controls: 0 for no effect and ±100 for the full control effect; nearly all actives have a fitted effect of over 50% in size
# G9a block: qHTS Assay for Inhibitors of Histone Lysine Methyltransferase G9a; G9a H3K9 monomethylation, AlphaScreen, 2 h; Potency, µM (doses to about 102 µM), without a hit: at the top dose activity, negative = inhibition, hits mostly inhibitors; hit rate 8.8% among 350,000; note: potency is the fitted concentration of half-maximal effect; % is set by controls: 0 for no effect and ±100 for the full control effect; nearly all actives have a fitted effect of over 75% in size
#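 Methyltransferase reactions run at room temperature for 2 h (20 nM enzyme, 500 nM biotin-H3K9 peptide, 20 uM SAM) after a 15 min compound preincubation; product detected by AlphaScreen beads and anti-H3K9me1 antibody.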
# PI5P4K alpha inh: qHTS for Inhibitors of phosphatidylinositol 5-phosphate 4-kinase (PI5P4K); Phosphatidylinositol 5-phosphate 4-kinase type-2 alpha (Homo sapiens), P48426; PI5P4Kalpha enzyme, ADP-Glo luminescence, 60 min; active compounds read low; max response, %; hit rate 1.2% among 330,000; active = max response of -50% or lower; inconclusive = between -30% and -50%; inactive = -30% or higher; note: value at the top dose of about 77 µM; % is set by controls: 0 for no effect and ±100 for the full control effect
# Target sequence (P48426 whole entry, looked up): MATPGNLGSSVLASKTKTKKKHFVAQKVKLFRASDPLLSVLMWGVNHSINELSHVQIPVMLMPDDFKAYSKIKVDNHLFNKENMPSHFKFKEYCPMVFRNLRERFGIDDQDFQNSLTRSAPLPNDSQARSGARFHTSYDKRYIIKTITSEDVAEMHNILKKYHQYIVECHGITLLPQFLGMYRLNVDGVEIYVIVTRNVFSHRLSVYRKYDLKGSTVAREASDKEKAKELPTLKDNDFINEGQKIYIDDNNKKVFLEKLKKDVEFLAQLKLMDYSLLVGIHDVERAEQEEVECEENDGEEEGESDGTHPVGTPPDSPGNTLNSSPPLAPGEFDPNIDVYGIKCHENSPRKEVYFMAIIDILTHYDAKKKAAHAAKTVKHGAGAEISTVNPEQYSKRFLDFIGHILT
#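 qHTS, 1536-well: enzyme/substrate mix, compound by pin tool, 5 microM ATP final; RT 60 min; ADP-Glo reagents 1 (45 min) then 2 (30 min); luminescence.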
# BAZ2B inh: qHTS Assay for Inhibitors of BAZ2B | AID 504333, 2011 | Potency, µM (titrated, usually from 114 µM), for the others: top-dose activity change, negative = inhibition, most hits filed as inhibitors | hit rate 4.4% among 360,000 | Bromodomain adjacent to zinc finger domain protein 2B (Homo sapiens), Q9UIF8 | AlphaScreen BAZ2B-H3K14Ac peptide displacement; note: potency is the fitted concentration of half-maximal effect; % is set by controls: 0 for no effect and ±100 for the full control effect; nearly all actives have a fitted effect of over 60% in size
#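 Complex of BAZ2B and biotin-H3K14Ac (50 nM apiece) forms over 30 min at RT, then faces library compounds up to 110 uM for another 30 min; AlphaScreen beads added, 20 min dark incubation, luminescence read.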
# PLK1 PBD block: qHTS for Inhibitors of PLK1-PDB (polo-like kinase 1 - polo-box domain): Primary Screen | AID 720504, 2013 | Potency, µM, without a hit: max response, negative = inhibition, usual class: inhibitors | Serine/threonine-protein kinase PLK1 (Homo sapiens), P53350 | hit rate 2.8% among 360,000 | Plk1 PBD binding of FITC phosphopeptide, fluorescence polarization; note: potency is the fitted concentration of half-maximal effect; series mostly up to about 57 µM; % is set by controls: 0 for no effect and ±100 for the full control effect; nearly all actives have a fitted effect of over 65% in size
# HP1b chromo inh: HTS for Inhibitors of HP1-beta Chromodomain Interactions with Methylated Histone Tails; Potency, µM (titrated, usually from 114 µM), without a hit: at the highest dose activity change, negative = inhibition, hits mostly inhibitors; Chromobox protein homolog 1 (Homo sapiens), P83916; hit rate 0.56% among 390,000; AID 540317, 2011; AlphaScreen HP1-beta / biotin-H3K9me3 peptide binding; note: potency is the fitted concentration of half-maximal effect; nearly all actives have a fitted effect of over 70% in size
# Target sequence (P83916 whole entry, looked up): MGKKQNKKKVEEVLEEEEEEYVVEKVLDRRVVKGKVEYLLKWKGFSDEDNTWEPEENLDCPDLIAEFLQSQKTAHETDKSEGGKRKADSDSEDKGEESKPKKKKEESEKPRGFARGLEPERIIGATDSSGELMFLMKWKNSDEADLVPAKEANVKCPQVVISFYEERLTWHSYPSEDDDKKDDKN
#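 AlphaScreen: HP1-beta (50 nM) preformed 30 min with biotin-H3(1-18)K9me3 peptide (50 nM) in PBS pH 7.4, 0.01% Tween-20. Compound added for 30 min at RT, then streptavidin donor/nickel chelate acceptor beads (10 ug/mL) for 30 min.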
# Numbers without * were called inactive; ? = inconclusive; . = not tested or not shown; ! = a repeat was not active; [ ] = another dose, or the depositor's remark. Unless noted, calls come from the whole dose curve; as a rule, active = well fitted curve in the direction sought with a large enough effect; inconclusive = small, poorly fitted or top-dose-only effect, or another doubt; inactive = no such curve, though single readings can be large; an effect the other way counts as inactive or inconclusive.
SMILES,JMJD2A Tudor,G9a block,PI5P4K alpha inh,BAZ2B inh,PLK1 PBD block,HP1b chromo inh
O=C(Nc1ccc2nc([C@H]3C[C@H](O)[C@@H](CO)O3)[nH]c2c1)NC(c1ccccc1)c1ccccc1,.,.,1,.,-13%,.
CCOC(=O)C1=CCN(S(=O)(=O)c2ccc(Cl)cc2)C1c1ccc(C)cc1 (configuration not stated),.,.,8,.,-7%,.
CC(C)c1ccc(NC(=S)N2CCN(S(=O)(=O)c3ccccc3)CC2)cc1,-21%,9%,1,-27%,-1%,45%
CCN(CC)CCNC(=O)c1ccc(NC(=O)c2cccc(S(=O)(=O)N3CCc4ccccc43)c2)cc1,?,32µM*,7,-13%,-4%,?
COc1ccc(NS(=O)(=O)c2cc(C(=O)NNC(=O)c3ccncc3)ccc2OC)c(OC)c1,-15%,.,-1,.,-8%,16%
CC(C)C(OC(=O)C1=Cc2ccccc2OC1)C(=O)NCC1CCCO1 (configuration not stated),50µM*,.,?,.,21µM*,?
CCC(C)NC(=O)Cn1ncc2c([nH]c3ccc(C)cc32)c1=O (configuration not stated),-15%,0%[59 µM],.,5%,.,45%
COc1ccc(-c2nc(Cn3c(SCc4ccc(C)cc4)nc4cccnc43)c(C)o2)cc1OC,?,?,.,?,.,-3%
COc1cccc(C2NC(=O)NC(O)(C(F)(F)F)C2C(=O)c2cccnc2)c1OC (configuration not stated),-23%,50µM*,0,18%,-9%,20%
Nc1ncc(Br)cc1S(=O)(=O)NCCC(=O)NCc1ccc(F)cc1,-13%,-6%,2,-18%,-14%,79%
Cc1oc2cc(O)ccc2c(=O)c1Oc1ccccc1,?,.,?,4%,3µM*,-3%
Cc1cccc2cc(C(c3nnnn3CC3CCCO3)N3CCCC4(CCCCC4)C3)c(=O)[nH]c12 (configuration not stated),.,-10%[59 µM],.,5%,.,.
Cc1ccc(NS(=O)(=O)c2ccc3[nH]c4c(c3c2)CCCC4)c(C)c1,28µM*,16µM*,.,40µM*,.,?
O=C(CSc1nc2ccccc2s1)NC(=O)NCc1ccco1,?,45µM*,.,?,-22%,-1%
O=C1C(Nc2ccccc2)=C(NS(=O)(=O)c2ccccc2)C(=O)c2ccccc21,-5%,-8%[59 µM],-2,-13%,-11%,2%
OC(CON=C1c2ccccc2-c2ccccc21)CN1CCNCC1 (configuration not stated),3.5µM*,50µM*,-1,20µM*,-8%,?
O=C(NCCc1ccccc1)Nc1ccc2c(c1)OCO2,-12%,-21%,0,-31%,-1%,40%
CC(=O)c1ccc(NC(=O)CC2Oc3ccc(C)cc3NC2=O)cc1 (configuration not stated),-17%,-21%[59 µM],.,-1%,.,8%
CCOC(=O)C1CCCN(C(=O)c2sc3nc(-c4ccc(OC)cc4)cn3c2C)C1 (configuration not stated),-28%,40µM*,-17,?,-2%,25%
Cc1ccc(OCCCCCN2CCOCC2)c(Cl)c1,22µM*,.,-1,.,-18%,50µM*
O=C(CSc1ccc(-c2cccs2)nn1)Nc1ccccc1,-7%,8%,6,-12%,-8%,33%
NC(=O)c1c(NC(=O)c2ccccc2Cl)sc2c1CCC2,-1%,.,8,-15%,1%,15%
Cc1ccc(NC(=O)Nc2cccc(Cl)c2)c(C(=O)O)c1,?,-4%[59 µM],-11,-3%,19µM*,13%
Cc1ccc2c(c1)NC(=O)c1cccc([N+](=O)[O-])c1CO2,.,50µM*,.,-10%,.,.
CCCc1[nH]nc2c1C(c1ccccc1OC)C(C#N)=C(N)O2 (configuration not stated),6%[57.1 µM],?,1,-33%,?,29%
SMILES,JMJD2A Tudor,G9a block,PI5P4K alpha inh,BAZ2B inh,PLK1 PBD block,HP1b chromo inh
CCOC(=O)C1C(=O)CC(C)(O)C(C(=O)OCC)C1c1cccs1 (configuration not stated),-14%,12%[12.7 µM],9,?,-1%,18%
O=C(NCc1ccc(F)cc1)C1CCN(S(=O)(=O)c2ccc(N3CCCC3=O)cc2)CC1,.,.,2,.,4%,.
CN1CCN(C(c2ccccc2)c2nnnn2Cc2ccccc2)CC1 (configuration not stated),-8%,20%[59 µM],2,6%,2%,14%
CCn1c(N)c(C(=O)NCCCOC)sc1=S,-24%,28µM*,-7,?,21µM*,50µM*
COc1ccc(NC(=O)C2CSC3c4ccccc4C(=O)N23)cc1 (configuration not stated),-19%,28µM*,-5,?,-9%,13%
C=CCn1c(CCCOc2ccc(Cl)cc2Cl)nnc1SCC(=O)Nc1nccs1,-20%,40µM*,6,-17%,-7%,42%
Cc1ccsc1C(=O)OC(C)C(=O)Nc1ccc(Cl)cn1 (configuration not stated),8%,.,6,.,1%,17%
COc1ccccc1Nc1nc(C)cs1,-15%,3%[2.33 µM],-16,79µM*!,17µM*!,-21%
O=C(O)CCC(=O)NNC(=O)c1ccc([N+](=O)[O-])cc1,-1%[11.4 µM],2%,-9,-21%,24µM*,8%
COc1ccc(NC(=O)COCc2cc(-c3cccs3)on2)cc1,-8%,-3%[59 µM],.,5%,.,20%
COc1cccc(-c2nc3c(c(SCc4ccccc4)n2)Cc2c(CO)cnc(C)c2O3)c1,-16%,?,.,-18%,.,31%
O=C(CN1CCCCCCC1)N/N=C/c1ccc(F)cc1F,?,22µM*,5,-6%,-21%,?
CCC1CCCCN1CCCNC(=O)CSc1nc2nc(C)c(Cc3ccc(C)cc3)c(C)n2n1 (configuration not stated),-6%,6%,-3,4%,4%,13%
Cc1ccc(C2NC(c3ccc4c(c3)OCO4)=CC(c3cc(Br)ccc3O)N2)cc1 (configuration not stated),-22%[57.1 µM],.,.,.,.,11%[57 µM]
O=C(O)CC(NCc1ccco1)C(=O)Nc1cccc(O)c1 (configuration not stated),3.2µM*,50µM*,-5,-37%,-2%,-3%
NNc1ncnc2c1cnn2-c1ccccc1,50µM*,-49%[12.7 µM],-22,28µM*,-5%,20%
Cc1ccc(NC(=O)C(C)N2CCCc3ccccc32)cc1S(=O)(=O)N1CCOCC1 (configuration not stated),.,.,-5,.,-2%,.
COc1ccc(N2CCN(c3oc(COc4ccc(Cl)cc4Cl)nc3C#N)CC2)cc1,-33%,?,16,?,-15%,?
COc1ccc2c(c1)Cc1cc(NC(=O)c3ccccc3-c3ccccc3C(=O)O)ccc1-2,.,.,-2,.,?,.
Cc1ccc(S(=O)(=O)N2CCN(Cc3ccccc3C(F)(F)F)CC2)cc1,?,32µM*,1,56µM*,-10%,?
